The values that follow come from PubChem BioAssay (NCATS).

The target of assay [1] is Lysosomal acid glucosylceramidase (Homo sapiens) (UniProt P04062). The assay can be described thus: Glucocerebrosidase-p2 (AID 348; in the data active = potency below about 10 µM; also: potency is read from the fitted curve at half-maximal effect). Particulars: purified GBA, blue fluorogenic substrate, 40 min. The gist of the method: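 Normal human glucocerebrosidase (0.2 nM) with blue fluorogenic substrate (80 uM final) in citrate/phosphate pH 5.9 with 10mM sodium taurocholate, 0.01% tween-20; 40 min RT, NaOH/glycine stop; fluorescence Ex 365/Em 440; AC50 from a titration from 0.6 nM upwards.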

Assay [2] is described as follows: AP1 Signaling Pathway (AID 357).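 Also: ME-180 reporter cells stimulated with EGF at its EC50 level; % is scaled to controls: 0 for no effect and ±100 for the full control effect.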 Particulars: ME-180 AP-1-bla reporter, EGF-induced, beta-lactamase ratio, 5 h; at 7.69 µM (top of the series) unless noted. In outline: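 A ratiometric CCF4 readout (405 nm excitation; 460 and 530 nm emission) quantified AP-1-driven beta-lactamase in ME-180 cells after 5 h with compound and EC50 EGF; AC50 values were derived for activators and inhibitors.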

Assay [3] concerns the target Cytochrome P450 1A2 (Homo sapiens) (UniProt P05177). Briefly: p450-cyp1a2 (AID 410; calls by dose curve; also: potency is read from the fitted curve at half-maximal effect;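 as to activity change, negative = inhibition: -100% = full effect of reference inhibitor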). Particulars: recombinant CYP1A2, luciferin-ME demethylation, luminescence; series mostly up to 11.4 µM. The gist of the method:
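Read-out is luminescence from luciferin produced by CYP1A2 demethylation of Luciferin-ME (100uM, at Km). Detection reagent stopped the 60 min NADPH-dependent reaction; signals were normalized to 57 uM furafylline.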

The nature of assay [4]: Stat Signaling Pathway (AID 446).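 Also: ME-180 cervical cancer cells given 40 pM IL-6 alongside compound; SIE-controlled beta-lactamase reporter measured as 460/530 nm FRET emission ratio; % is scaled to controls: 0 for no effect and ±100 for the full control effect.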 The settings on record: ME-180 SIE beta-lactamase reporter, IL-6 stimulated, 5 h; at 7.69 µM (top of the series) unless noted. The gist of the method: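 Compound effects on IL-6-induced STAT reporter activity were measured in ME-180 cells. After overnight culture, cells were co-treated with 40 pM IL-6 for 5 hrs before beta-lactamase substrate loading at room temperature.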

Assay [5] has as its target Glucocorticoid receptor (Homo sapiens) (UniProt P04150). Briefly: GR-GFP Redistribution (AID 450;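 active = compounds whose dose series gives a full or clear partial fitted curve of increased nuclear translocation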; also: potency is read from the fitted curve at half-maximal effect). The settings on record: U2OS GR-GFP nuclear translocation, laser cytometry, 2 h.
Assay [6] shares this target. Briefly: GR-EFC Redistribution (AID 451; calls by dose curve; also: potency is read from the fitted curve at half-maximal effect). The settings on record: CHO-K1 GR-EFC translocation, beta-gal luminescence, 2 h. In outline:
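Translocation of GR-ED fusion to nuclear EA restores b-gal, read by luminescence after 1 h room-temperature detection. Engineered CHO-K1 biosensor cells, 1,000/well, exposed 2 h at 37 C to titrations up to 46 uM final.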

For assay [7], the target named is Mitogen-activated protein kinase 10 (Mus musculus) (UniProt Q61831). The assay can be described thus: JNK3 AlphaScreen Assay (AID 530).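 Also: kinase came from lysate of stimulated human HepG2 cells; signal reports phosphorylation of biotinylated GST-cJun 1-79 at Ser73 with 10 µM ATP; % is scaled to controls: 0 for no effect and ±100 for the full control effect.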 The settings on record: JNK3 lysate, c-Jun phosphorylation; series mostly up to 11.4 µM. In outline: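 Kinase buffer: 20 mM Tris-HCl pH 7.6, 10 mM MgCl2, 1 mM DTT, 0.1 mM Na3VO4, 0.01% Tween-20; ATP 10 uM. Substrate biotin-GST-cJun(1-79), enzyme from activated HepG2 lysates. Detection by Ser73 phospho-antibody AlphaScreen.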
On the technique in general: Alpha assays give light when donor and acceptor beads are brought close together.

The target of assay [8] is 3',5'-cyclic-AMP phosphodiesterase 4B (Homo sapiens) (UniProt Q07343). The assay can be described thus: qHTS Assay for Inhibitors of PDE-IV (AID 607; active = well fitted activation curve with a large enough effect in the main read-out, with a control signal flat, not every such curve was filed as active; also: % of control where 0% means no effect). Particulars: HEK293 ACTOne CNG channel cells, membrane potential fluorescence; series mostly up to 22.9 µM. In outline: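 ACTOne HEK293 cells carry a modified cAMP-gated CNG channel and express endogenous PDE4; plated 1000 cells/well, compounds up to 22.9 uM final. Membrane-potential dye fluorescence (ex 535/em 590) was read; parental cells received 10 uM forskolin + 100 uM RO 20-1724.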
A general note: Quantitative high-throughput screening tests each substance at several concentrations.

Assay [9] has as its target Cytochrome P450 2C9 (Homo sapiens) (UniProt P11712). Briefly: qHTS Assay for Inhibitors and Substrates of Cytochrome P450 2C9 (AID 883; active = well fitted curve in the direction sought with a large enough effect; an effect the other way counts as inactive or inconclusive; also: nearly all actives have a fitted effect of over 60% in size; also: potency is read from the fitted curve at half-maximal effect; as to activity change, negative = inhibition: % is scaled to controls: 0 for no effect and ±100 for the full control effect). The settings on record: recombinant CYP2C9, luciferin-H luminescence, 60 min; series mostly up to 11.4 µM. The gist of the method:
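Turnover of Luciferin-H (100uM, KM) by 10nM human CYP2C9 was measured over 60 min at 37C with NADPH regeneration; inhibitors and some substrates reduce luminescence. Data normalized to sulphaphenazole 57uM.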

Assay [10] deals with Cytochrome P450 3A4 (Homo sapiens) (UniProt P08684). Briefly: qHTS Assay for Activators of Cytochrome P450 3A4 (AID 885; active = well fitted curve in the direction sought with a large enough effect; an effect the other way counts as inactive or inconclusive; also: nearly all actives have a fitted effect of over 65% in size). The settings on record: recombinant CYP3A4, Luciferin-PPXE luminescence, 60 min; series mostly up to 11.4 µM. In outline: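 CYP3A4 activity: Luciferin-PPXE O-dealkylation, 25uM substrate, 200mM KPO4, RT throughout. Read-out is luciferase luminescence; higher values reflect activation.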

Assay [11] deals with Cytochrome P450 2C19 (Homo sapiens) (UniProt P33261). Briefly: qHTS Assay for Inhibitors and Substrates of Cytochrome P450 2C19 (AID 899; active = well fitted curve in the direction sought with a large enough effect; an effect the other way counts as inactive or inconclusive; also: potency is read from the fitted curve at half-maximal effect; nearly all actives have a fitted effect of over 60% in size). Particulars: recombinant CYP2C19, luciferin-H EGE luminescence; series mostly up to 11.4 µM. In outline: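 Reactions contain 5nM enzyme, 10uM Luciferin-H EGE (KM) and 50mM KPO4; compound preincubates 10 min at 37C, NADPH regeneration starts turnover for 60 min. Luminescence after detection reagent gives activity.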

A short description of assay [12]: qHTS Assay for Identification of Small Molecule Agonists for Hypoxia Response Element Signaling Pathway (AID 914; active = well fitted activation curve with a large enough effect in the signal ratio, with a control signal flat, not every such curve was filed as active; the % refers to the signal ratio; also: % of control where 0% means no effect). The settings on record: ME-180 (cervical carcinoma) HRE-bla reporter, beta-lactamase ratio, CoCl2, 17 h; activation: hits give high values. In outline: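 Positive modulation of EC50 CoCl2-induced hypoxia response element signaling is measured in ME-180 cells with a beta-lactamase reporter. Compounds are titrated, incubation runs 17 hours, and %Activity derives from the blue/green ratio.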

SMILES strings stand for the structures. Unmarked numbers belong to inactive results. Results filed as inconclusive are left out. Calls of active or inactive are those of the source. Unless noted, calls follow the shape of the dose curve; as a rule, active = well fitted curve in either direction with a large enough effect (not every such curve was filed as active); inconclusive = small, poorly fitted or top-dose-only effect, or another doubt; inactive = flat fitted curve, though single readings scatter.

Sequence of Glucocorticoid receptor (Homo sapiens) (P04150 whole entry, looked up): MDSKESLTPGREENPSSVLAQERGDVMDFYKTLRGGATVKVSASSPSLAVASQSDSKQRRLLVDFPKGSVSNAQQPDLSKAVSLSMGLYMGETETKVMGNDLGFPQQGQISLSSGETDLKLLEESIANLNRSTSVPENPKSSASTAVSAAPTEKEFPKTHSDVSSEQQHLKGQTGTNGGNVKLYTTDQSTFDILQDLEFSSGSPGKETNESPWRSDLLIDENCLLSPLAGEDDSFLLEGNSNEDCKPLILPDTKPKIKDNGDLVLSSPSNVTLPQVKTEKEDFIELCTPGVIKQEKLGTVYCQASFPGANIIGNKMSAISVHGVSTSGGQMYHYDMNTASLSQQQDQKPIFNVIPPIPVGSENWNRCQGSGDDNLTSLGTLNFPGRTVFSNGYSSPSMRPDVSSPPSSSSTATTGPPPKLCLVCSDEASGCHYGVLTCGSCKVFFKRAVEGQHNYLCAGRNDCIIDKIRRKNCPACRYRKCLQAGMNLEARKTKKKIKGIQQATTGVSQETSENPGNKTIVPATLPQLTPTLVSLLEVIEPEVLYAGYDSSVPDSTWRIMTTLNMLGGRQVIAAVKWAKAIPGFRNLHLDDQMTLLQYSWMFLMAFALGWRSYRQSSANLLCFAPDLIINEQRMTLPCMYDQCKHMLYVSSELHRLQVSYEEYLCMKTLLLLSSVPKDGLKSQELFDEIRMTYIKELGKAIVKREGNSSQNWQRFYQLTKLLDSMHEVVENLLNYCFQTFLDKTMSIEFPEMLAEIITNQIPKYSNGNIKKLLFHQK
Sequence of 3',5'-cyclic-AMP phosphodiesterase 4B (Homo sapiens) (Q07343 whole entry, looked up): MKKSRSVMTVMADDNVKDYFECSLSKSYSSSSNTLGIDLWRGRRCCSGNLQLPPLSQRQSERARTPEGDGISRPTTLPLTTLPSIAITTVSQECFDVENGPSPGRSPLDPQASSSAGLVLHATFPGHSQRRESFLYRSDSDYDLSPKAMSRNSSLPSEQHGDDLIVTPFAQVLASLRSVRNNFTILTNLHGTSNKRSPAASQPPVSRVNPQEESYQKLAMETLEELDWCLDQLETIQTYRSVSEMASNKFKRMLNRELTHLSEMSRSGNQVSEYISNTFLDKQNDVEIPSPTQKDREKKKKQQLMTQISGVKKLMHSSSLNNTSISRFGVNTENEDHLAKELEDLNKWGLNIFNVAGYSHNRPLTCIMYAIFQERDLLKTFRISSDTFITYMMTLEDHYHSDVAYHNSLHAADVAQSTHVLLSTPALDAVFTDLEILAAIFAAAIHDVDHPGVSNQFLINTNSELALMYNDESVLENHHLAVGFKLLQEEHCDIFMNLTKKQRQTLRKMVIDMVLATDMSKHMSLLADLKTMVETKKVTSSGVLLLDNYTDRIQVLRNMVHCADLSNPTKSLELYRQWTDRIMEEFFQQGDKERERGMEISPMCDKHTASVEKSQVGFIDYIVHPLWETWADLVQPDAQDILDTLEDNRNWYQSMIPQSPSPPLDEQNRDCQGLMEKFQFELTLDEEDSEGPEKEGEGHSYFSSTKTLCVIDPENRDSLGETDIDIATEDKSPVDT
Sequence of Cytochrome P450 1A2 (Homo sapiens) (P05177 whole entry, looked up): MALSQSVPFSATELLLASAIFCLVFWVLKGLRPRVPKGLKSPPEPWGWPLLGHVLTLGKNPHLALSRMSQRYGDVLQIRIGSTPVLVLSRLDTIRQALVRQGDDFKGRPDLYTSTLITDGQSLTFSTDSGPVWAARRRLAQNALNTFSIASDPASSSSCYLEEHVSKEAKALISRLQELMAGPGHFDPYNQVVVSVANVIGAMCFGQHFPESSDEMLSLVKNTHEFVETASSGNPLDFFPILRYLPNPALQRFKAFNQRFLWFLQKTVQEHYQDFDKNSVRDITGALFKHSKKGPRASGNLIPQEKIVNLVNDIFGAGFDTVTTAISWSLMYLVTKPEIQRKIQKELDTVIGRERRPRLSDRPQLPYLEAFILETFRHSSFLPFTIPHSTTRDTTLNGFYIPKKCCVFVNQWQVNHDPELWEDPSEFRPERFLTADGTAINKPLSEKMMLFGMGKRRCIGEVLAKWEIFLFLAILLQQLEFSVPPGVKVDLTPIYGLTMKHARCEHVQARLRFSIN
Sequence of Cytochrome P450 2C9 (Homo sapiens) (P11712 whole entry, looked up): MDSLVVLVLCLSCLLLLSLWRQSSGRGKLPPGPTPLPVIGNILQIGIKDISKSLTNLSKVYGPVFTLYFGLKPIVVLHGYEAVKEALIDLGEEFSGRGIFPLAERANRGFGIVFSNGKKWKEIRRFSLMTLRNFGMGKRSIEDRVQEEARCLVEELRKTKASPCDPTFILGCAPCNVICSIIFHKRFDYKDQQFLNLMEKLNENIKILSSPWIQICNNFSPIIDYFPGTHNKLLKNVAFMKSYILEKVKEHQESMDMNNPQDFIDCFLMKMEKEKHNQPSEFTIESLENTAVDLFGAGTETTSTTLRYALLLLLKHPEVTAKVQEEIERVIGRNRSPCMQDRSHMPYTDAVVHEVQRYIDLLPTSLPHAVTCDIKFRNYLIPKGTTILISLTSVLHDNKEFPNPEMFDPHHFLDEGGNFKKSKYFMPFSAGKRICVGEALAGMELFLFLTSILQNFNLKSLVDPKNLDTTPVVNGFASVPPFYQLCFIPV
Sequence of Cytochrome P450 2C19 (Homo sapiens) (P33261 whole entry, looked up): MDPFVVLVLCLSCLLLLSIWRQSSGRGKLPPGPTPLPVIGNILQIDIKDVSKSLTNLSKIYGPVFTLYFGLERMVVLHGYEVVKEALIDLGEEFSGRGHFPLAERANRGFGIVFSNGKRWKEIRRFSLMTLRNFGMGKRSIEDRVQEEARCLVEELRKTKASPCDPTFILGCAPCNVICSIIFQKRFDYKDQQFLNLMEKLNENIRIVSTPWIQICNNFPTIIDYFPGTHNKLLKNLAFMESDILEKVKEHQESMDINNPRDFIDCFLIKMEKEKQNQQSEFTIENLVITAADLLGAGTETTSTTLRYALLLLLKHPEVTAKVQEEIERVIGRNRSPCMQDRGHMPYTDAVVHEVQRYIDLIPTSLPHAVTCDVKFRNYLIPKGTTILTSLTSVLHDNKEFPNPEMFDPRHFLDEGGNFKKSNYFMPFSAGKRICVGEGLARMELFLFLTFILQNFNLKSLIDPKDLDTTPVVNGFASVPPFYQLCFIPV
Sequence of Cytochrome P450 3A4 (Homo sapiens) (P08684 whole entry, looked up): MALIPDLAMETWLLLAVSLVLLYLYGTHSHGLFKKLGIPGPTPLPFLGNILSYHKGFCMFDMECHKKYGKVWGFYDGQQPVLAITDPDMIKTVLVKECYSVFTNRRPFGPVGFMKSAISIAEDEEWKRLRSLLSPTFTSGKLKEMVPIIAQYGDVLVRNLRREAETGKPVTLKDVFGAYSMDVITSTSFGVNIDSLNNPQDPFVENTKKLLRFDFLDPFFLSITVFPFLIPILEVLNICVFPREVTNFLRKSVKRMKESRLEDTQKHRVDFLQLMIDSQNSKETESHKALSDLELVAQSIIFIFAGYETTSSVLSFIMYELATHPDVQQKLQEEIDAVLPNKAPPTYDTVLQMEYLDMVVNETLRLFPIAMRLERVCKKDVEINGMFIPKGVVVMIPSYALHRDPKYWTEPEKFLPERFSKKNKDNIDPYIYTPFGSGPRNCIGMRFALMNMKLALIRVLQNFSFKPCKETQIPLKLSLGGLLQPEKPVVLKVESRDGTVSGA
Sequence of Lysosomal acid glucosylceramidase (Homo sapiens) (P04062 whole entry, looked up): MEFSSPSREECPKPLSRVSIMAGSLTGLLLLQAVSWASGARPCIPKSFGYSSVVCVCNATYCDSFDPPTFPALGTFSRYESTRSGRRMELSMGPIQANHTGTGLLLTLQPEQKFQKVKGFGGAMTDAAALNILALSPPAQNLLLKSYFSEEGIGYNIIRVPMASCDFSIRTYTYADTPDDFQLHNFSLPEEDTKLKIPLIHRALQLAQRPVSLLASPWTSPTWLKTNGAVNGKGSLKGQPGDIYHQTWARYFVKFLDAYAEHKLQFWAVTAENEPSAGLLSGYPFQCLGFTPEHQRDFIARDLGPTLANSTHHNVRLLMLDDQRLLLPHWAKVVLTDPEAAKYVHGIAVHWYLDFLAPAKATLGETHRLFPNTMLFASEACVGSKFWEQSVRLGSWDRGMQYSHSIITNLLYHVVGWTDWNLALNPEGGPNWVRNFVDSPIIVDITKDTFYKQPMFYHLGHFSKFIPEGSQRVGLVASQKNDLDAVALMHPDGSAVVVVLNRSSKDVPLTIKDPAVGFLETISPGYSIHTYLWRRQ

Consider `COc1ncc2nc(CCc3ccccc3)c(=O)n(C)c2n1`, for which the Potency in assay [1] is more than 11.4 µM; in assay [3] it was 5.01 µM (active); in [5], more than 9.22 µM; in [6], more than 46 µM. Besides, the activity change, negative = inhibition in [2] is -29.7%. Besides, in assay [4], the activity, negative = inhibition was -1.2%. Also, the Potency result in assay [7] and in assay [8] was “inactive” each time.

Turning to `Cc1c2cccc(Sc3ccccc3)c2c2c3c(cccc13)[S+](c1ccccc1)C2` (stereo unspecified), the Potency in [1] was more than 11.4 µM; in assay [5], more than 46 µM; in assay [6] it was more than 9.22 µM; in [9], 2.51 µM (active); in [11] it was 0.0631 µM (active). Further, the results for the activity change, negative = inhibition in assay [2] and in [3] were -7.04% and -17.3% [at 2.29 µM], respectively. Besides, in assay [4], the activity, negative = inhibition was 2.31%. Moreover, the Potency result in assay [7], in assay [8] and in assay [10] was “inactive” in each case. The activation in [12] is -19.6%.

With `Nc1ncnc2c1ncn2[C@H]1O[C@@H](C(=O)O)[C@@H](O)[C@H]1O`, the Potency in [1] is more than 11.4 µM; in assay [5], more than 46 µM; in assay [6], more than 9.22 µM. In addition, in [2], the activity change, negative = inhibition was 17.5%. Further, the Potency result in [3], in assay [7] and in assay [8] was “inactive” throughout. The activity, negative = inhibition in assay [4] was 6.21%.

In the case of `N=C(N)SCc1nc(-c2ccc(Cl)cc2)no1`, the Potency in assay [1] was more than 11.4 µM; in assay [3], 1.26 µM (active); in [5] it was more than 46 µM; in [6] it was more than 9.22 µM; in assay [9], 3.98 µM (active). The activity change, negative = inhibition in [2] was 26%. For the same molecule, in [4], the activity, negative = inhibition was 17.8%. The Potency entry in [7], in assay [8] and in assay [10] was “inactive” in each case.

With `O=C1[C@@H]2[C@@H](C(=O)N1c1ccc(OCc3ccccc3)cc1)[C@@H]1c3ccccc3[C@@H]2[n+]2ccccc21`, the Potency was more than 11.4 µM in assay [1], more than 46 µM in assay [5] and more than 9.22 µM in [6]. Also, the activity change, negative = inhibition in assay [2] was -1.52%. Also, the Potency result in assay [3], in assay [7] and in assay [8] was “inactive” throughout. Also, the activity, negative = inhibition in [4] was 4.93%.

As to `Cc1cc(C)cc(C(=N)c2ccccc2Cc2cccc3ccccc23)c1`, the Potency was more than 11.4 µM in assay [1], more than 46 µM in assay [5], more than 9.22 µM in assay [6] and 1.58 µM (active) in [11]. Also, the values for the activity change, negative = inhibition in assay [2] and in assay [3] were 1.53% and -5.4% [at 2.29 µM], respectively. Moreover, the activity, negative = inhibition in [4] is 8.92%. Also, the Potency result in assay [7], in assay [8], in assay [9] and in assay [10] was “inactive” throughout.

`COc1ccc2c3c(ccc2c1)N[C@H](C(=O)O)CC3`: the Potency in assay [1] is more than 11.4 µM; in [3], 0.501 µM (active); in assay [5] it was more than 46 µM; in [6], more than 9.22 µM. Further, the activity change, negative = inhibition in assay [2] is -4.14%. Besides, in assay [4], the activity, negative = inhibition is -6.67%. The Potency entry in assay [7] and in assay [8] was “inactive” throughout.

For `COc1ccc2c(Cc3c4ccccc4cc4ccccc34)cncc2c1O`, the Potency is more than 11.4 µM in [1]; 0.126 µM (active) in assay [3]; more than 46 µM in [5]; more than 9.22 µM in assay [6]; 2.51 µM (active) in assay [11]. Also, in [2], the activity change, negative = inhibition was 9.25%. The activity, negative = inhibition in assay [4] was -0.764%. Further, the Potency result in assay [7], in assay [8], in assay [9] and in assay [10] was “inactive” in each case.
